Shown are actives, neighbours in structure and some others; about 7.1% of the full set was active somewhere.
ATXN2 expr inh – inhibitors of ATXN2 expression | HEK-293 ATXN2-luciferase reporter, luminescence, 24 h | Potency, µM (series often up to 57 µM), for the others: at the top dose activity change, negative = inhibition, hits mostly inhibitors | 360,000 compounds, 0.72% hits | AID 1745845; further: potency means the concentration at half of the fitted maximal effect; on the % scale 0 is the no-effect control and ±100 the full control effect; nearly all actives have a fitted effect of over 55% in size
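qHTS (up to 57 uM final) was run with 24 h compound exposure of reporter cells at 37 °C. Each well was multiplexed: SteadyGlo luminescence measured ATXN2-luciferase expression after a fluorogenic Gly-Phe-AFC viability readout (25 uM final).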
IL-1B inflam inh – inhibitors of inflammasome signaling (IL-1 beta secretion) | THP-1 LPS/ATP IL-1B secretion, AlphaLISA, 16 h; hits give low values | 360,000 compounds, 4.7% hits | activity change, % at 57.5 µM; in the data active means activity change below about -50%; inconclusive means mostly about -30% to -49%; further: on the % scale 0 is the no-effect control and ±100 the full control effect
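Secreted IL-1B measured by AlphaLISA bead assay after 16 h compound exposure of THP-1 cells; compounds (final up to 57.5 uM) added 1 h before LPS (250 ng/mL) and ATP (1.25 mM) stimulation; lower signal means less secretion.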
ATXN viability – cell viability loss in ATXN counter-screen. S2 cells (HEK-293 line with an ATXN2-luciferase reporter) viability, CellTiter-Fluor protease fluorescence, 24 h. 400,000 compounds, 0.49% hits. Potency, µM (top dose mostly 56.7 µM), most hits filed as cytotoxic; further: potency means the concentration at half of the fitted maximal effect; nearly all actives have a fitted effect of over 40% in size
PINK1 expr mod – modulators of PINK1 expression; 410,000 compounds, 0.2% hits; PINK1 immunofluorescence, high-content cytometry, 24 h; Potency, µM (titrated, usually from 76.6 µM), for the others: at the highest dose activation (PINK1 increase), most hits filed as activators; active means well fitted activation curve with a large enough effect; inconclusive means small, poorly fitted or top-dose-only effect; cell line not stated here; further: potency means the concentration at half of the fitted maximal effect; % of control where 0% means no effect; nearly all actives have a fitted effect of over 65% in size
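Fluorescence from anti-PINK1 antibody, together with nuclear and cell stains, was scanned on a laser-scanning cytometer. Before staining, stable-line cells were incubated 24 hours with compounds at 5 concentrations; primary antibody 12 h at 10 degrees C.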
MCF10A rereplic – DNA re-replication induction in MCF 10a cells | MCF 10A DNA re-replication, Hoechst nuclear intensity, 48 h | Potency, µM (top dose mostly 46.1 µM), without a hit: at the highest dose activity, positive = re-replication, most hits filed as activators | 350,000 compounds, 2.9% hits; further: potency means the concentration at half of the fitted maximal effect; % of control where 0% means no effect; nearly all actives have a fitted effect of over 50% in size
SW480 rerep – induces DNA re-replication in SW480 colon adenocarcinoma cells; SW480 DNA re-replication, Hoechst DNA content imaging, 48 h; Potency, µM (series often up to 46.1 µM), for inactives: at the top dose re-replication activation, actives largely listed as activators; 340,000 compounds, 1.8% hits; AID 624297; further: potency means the concentration at half of the fitted maximal effect; % of control where 0% means no effect; nearly all actives have a fitted effect of over 55% in size
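SW480 cells exposed to compounds for 48 hr at 37 C, 5% CO2, then Hoechst-stained 40 min. Nuclear DNA content imaged by fluorescence scanning (405 nm excitation, 500-530 nm emission); re-replication scored as increased high-intensity nuclei.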
An asterisk follows results filed as active; i = inactive; ? = inconclusive; nt = no result given; [ ] = another dose, or the depositor's remark. Unless noted, the call rests on the fitted dose curve; in most records, active means well fitted curve in the direction sought with a large enough effect; inconclusive means small, poorly fitted or top-dose-only effect, or another doubt; inactive means no such curve, though single readings can be large; an effect the other way counts as inactive or inconclusive.

SMILES	ATXN2 expr inh	IL-1B inflam inh	ATXN viability	PINK1 expr mod	MCF10A rereplic	SW480 rerep
COc1cc(C2Nc3ccc4ncccc4c3C3=C2C(=O)CCC3)cc(OC)c1OC (configuration not stated)	nt	-8.6	i	9.8%	-9.0%	1.8%
CC(=O)N[C@@H](CC(=O)O)C(=O)O	-5.1%	-107.5*	?	0.4%	-2.2%	-59.1%
Cc1nn(-c2ccccc2)c(N2CCCC2)c1/C=N/NC(=O)c1cc2ccccc2cc1O	?	14.1	i	15.8µM*	?	?
O=c1[nH]c(=O)n(Cc2ccccc2)c2c1C(C(F)(F)F)(C(F)(F)F)N=C(c1ccco1)N2	6.9%	-16.0	i	2.0%	6.4%	-4.5%
COc1ccc(/C=C/c2nc3cc(-c4ccccc4)ccc3o2)cc1O	-9.0%	-18.3	i	11.7%	5.8µM*	18.4µM*
COc1ccc(C(=O)NC(=S)Nc2ccc(CN3CCCCC3)cc2)cc1Cl	-10.9%	-68.5*	?	13.1%	?	25.5%
CCC1OC(=O)C[C@@H](O)[C@H](C)[C@@H](O[C@@H]2O[C@H](C)C[C@H](N(C)C)[C@H]2O)[C@@H](CC=O)C[C@@H](C)C(=O)/C=C/[C@]2(C)OC2C1C (some centres not stated)	nt	nt	15.8µM*	nt	nt	nt
CC(C)c1ccc(S(=O)(=O)c2cc3cc(Br)ccc3oc2=O)cc1	20µM*	8.1	i	0.4%	8.2µM*	0.0%
CC(=O)Oc1ccccc1N(C(C)=O)S(=O)(=O)c1ccc2ccccc2c1	-18.3%	2.3	i	0.4%	-5.0%	-2.9%
CC(C)C(=O)NC(c1cccs1)c1cc([N+](=O)[O-])c2cccnc2c1O (configuration not stated)	?	-12.5	i	-2.6%	?	?
O=C(CSc1nc2c([nH]c3ccccc32)c(=O)n1-c1ccccc1)N1CCCC1	nt	nt	nt	1.0%	nt	nt
CC(C)C(=O)NC(c1ccc([N+](=O)[O-])cc1)c1c(O)ccc2ccccc12 (configuration not stated)	?	-87.8*	?	?	?	14.8%
Cc1ccc(OCC(=O)Nc2ccc3nc(SCC(=O)Nc4ccc(C)cc4C)sc3c2)cc1	-2.3%	nt	i	0.8%	nt	nt
COc1ccnc(N2CCN(c3cccc(C(F)(F)F)c3)CC2)c1C#N	-17.9%	-1.4	i	nt	20.6µM*	?
COCCn1c(N)c(S(=O)(=O)c2cccs2)c2nc3ccccc3nc21	-10.2%	-23.1	i	-1.0%[38.3 µM]	23.1µM*	9.0%
CCOC(=O)CC(=O)CSc1nc2c(cc1C#N)CCC2	2.1%	0.6	i	1.1%	4.61µM*	?
O=C1C2CC=CCC2C(=O)N1Cc1ccccc1 (configuration not stated)	5.2%	21.5	i	0.2%[38.3 µM]	-6.8%	0.5%
CCOC(=O)N1CCN(CCC(=O)c2ccc(Cl)cc2)CC1	-3.3%	-0.6	i	-1.6%	?	?
CCc1nc2ccccc2n1CCc1ccccc1	4.3%	-8.0	i	2.2%	?	3.8%
COc1ccccc1N(CC(O)COc1ccccc1)S(=O)(=O)c1ccccc1 (configuration not stated)	-0.5%	-0.4	i	4.6%	6.0%	?
CCn1cc([N+](=O)[O-])c(C(=O)Nc2ccc(Cn3nc(C)cc3C)cc2)n1	2.6%	-2.4	?	-1.5%[38.3 µM]	1.3%	-5.2%
CCN1C[C@@H]2[C@@H]3C(=O)N(Cc4ccccc4)C(=O)[C@@H]3[C@](CC)(C(=O)OC)N2C1=NC	2.8%	10.3	i	-0.2%	-7.8%	-3.9%[9.22 µM]
COCCNC(=O)C(C#N)c1nc2ccccc2nc1N1CCCCCC1 (configuration not stated)	7.0%	-70.5*	i	-0.9%	?	-210.0%
O=[N+]([O-])c1cccc(C=NNc2ccccc2)c1	16.2%	-65.2*	?	1.8%	?	0.9%
CC(=O)Nc1ccc(NC(=O)Nc2ccccc2)cc1	32.7%	-25.6	i	-0.5%	0.1%	-2.7%
SMILES	ATXN2 expr inh	IL-1B inflam inh	ATXN viability	PINK1 expr mod	MCF10A rereplic	SW480 rerep
O=C(CN1C(=O)NC2(CCCCCC2)C1=O)NCc1ccccc1Cl	7.3%	-4.1	i	-0.7%	12.0%	-8.3%
CCCCn1nnnc1C(c1cccc2ccccc12)N1CCN(C/C=C/c2ccccc2)CC1 (configuration not stated)	?	-58.6*	?	10.9%	nt	nt
Cc1ccc2nc(Cl)c3nnnn3c2c1	?	-94.3*	?	-0.8%	2.59µM*	1.84µM*
COc1ccc2c(c1)c1c(c(=O)n(-c3cc(Cl)ccc3C)c(=O)n1CC(=O)N1CCCC1)n2C	1.8%	nt	i	0.6%	nt	nt
Cc1ccc(OCc2nc(-c3ccc(C(=O)N4CCN(c5ccccc5F)CC4)cc3)oc2C)cc1	0.9%	nt	i	0.1%	nt	nt
CCOC(=O)c1sc(NC(=O)c2cccnc2)c(C#N)c1C	4.1%	-10.7	i	0.5%	-1.3%	-1.8%[9.22 µM]
CCCC(=O)NC(c1ccc(C)cc1)c1ccc2cccnc2c1O (configuration not stated)	?	183.6	i	-0.2%	20.6µM*	?
COc1ccc(-c2csc(C(C)(O)c3cccc(F)c3)n2)cc1 (configuration not stated)	0.2%	-4.9	?	8.2%	nt	nt
Oc1ccc(-c2nc(-c3ccc(O)c(O)c3)cs2)cc1	54.1%	0.0	?	-0.3%	?	1.46µM*
Cc1nn(-c2ccccc2)c(C)c1C(=O)OCC(O)=C(C#N)c1nc2ccccc2[nH]1	-1.0%	20.4	i	-0.6%	18.4µM*	?
c1ccc(Nc2ccnc(Nc3ccccc3)n2)cc1	0.0%	nt	?	-2.7%	?	?
CCCC(=O)Nc1nnc(SCc2cc(=O)n3cccc(C)c3n2)s1	nt	nt	nt	8.7%	nt	nt
CSc1nc(Oc2ccc3ccccc3c2)c2sccc2n1	?	75.6	i	2.6%	?	20.6µM*
Cc1ccc2nc(NCc3ccccc3Cl)c3nnnn3c2c1	8.3%	nt	i	0.6%	nt	nt
COc1cc(/C=C(\C#N)c2nc3ccccc3o2)ccc1O	13.9%	30.6	i	7.2%	18.4µM*	16.9%
Clc1ccc(-c2nnc(NCc3ccccc3)c3ccccc23)cc1	-24.2%	-93.6*	i	?	?	9.2%
COc1ccccc1CCNS(=O)(=O)c1ccc(N2CCCCS2(=O)=O)cc1	-10.0%	nt	i	0.7%	nt	nt
O=S(=O)(c1ccc(S(=O)(=O)N(Cc2ccccc2)Cc2ccco2)cc1)N1CCCC1	?	-8.3	?	?	-0.5%	-3.0%
CN(C)CCOc1ccc(-c2c(-c3ccsc3)sc3ccccc23)cc1	?	-60.2*	?	-0.7%	?	-7.3%
O=[N+]([O-])/C=C\c1ccc(N2CCOCC2)cc1	?	-80.4*	?	-0.9%	15.7%	14.6µM*

Screening results (PubChem)
